Experimental data: PubChem BioAssay (NCATS)
Several values for one entry are separate records, joined by “and”; a condition that tells them apart may be missing. Equal entries are not always repeated. Values without a mark were called inactive. Records with an inconclusive call do not appear. Activity calls are given as the source filed them. Calls come from the whole dose curve; as a rule, active = well fitted curve in the direction sought with a large enough effect; inconclusive = small, poorly fitted or top-dose-only effect, or another doubt; inactive = no such curve, though single readings can be large; an effect the other way counts as inactive or inconclusive.

Test: qHTS for small molecule inhibitors of Yes1 kinase: Counter Assay (AID 686950);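 note: no kinase present so only ADP-Glo detection of a fixed ADP amount is tested; luminescence from ADP-Glo reporting ADP in a fixed ATP and ADP mixture; 0% = DMSO wells with ATP plus ADP and -100% = ATP-only wells without ADP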
Conditions: series mostly up to 76.9 µM
Method in brief: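 Enzyme-free detection counter-screen: compounds preincubated 20 min in buffer, then 0.08 mM ATP plus 0.02 mM ADP added for 60 min at room temperature; ADP-Glo luminescence. Buffer 50 mM Tris pH 7.5, 10 mM MgCl2, 150 mM NaCl; normalized to ATP+ADP and ATP-only controls.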

Row | SMILES | outcome
1 | CC(C)c1ccccc1Cc1cc(C(=O)Nc2ccc(S(=O)(=O)c3ccccc3C(C)(C)C)cc2)c(O)c(O)c1O | inactive
2 | Cc1cn2c(-c3cn[nH]c3)cnc2c(Nc2ccc(C(=O)N3CCNCC3)cc2F)n1 | inactive
3 | Cc1[nH]nc2ccc(-c3cncc(OC[C@@H](N)Cc4ccccc4)c3)cc12 | inactive
4 | Nc1nc(-c2nn(Cc3ccccc3F)c3ncccc23)nc(N)c1N1CCOCC1 | inactive
5 | CC(NCc1ccc2c(c1)nc(NC(=O)c1ccc(-c3cn[nH]c3)s1)n2CC(C)(C)O)C(C)(C)C (stereo not drawn) | inactive
6 | COC(=O)c1ccc2c(C(=Nc3ccc(N(C)C(=O)CN4CCN(C)CC4)cc3)c3ccccc3)c(O)[nH]c2c1 | inactive
7 | O=C(C=Cc1cccnc1)NCCCCC1CCN(C(=O)c2ccccc2)CC1 | inactive
8 | c1cc(-c2cnn3cc(-c4ccc(OCCN5CCCCC5)cc4)cnc23)ccn1 | inactive
9 | CC1(C)OC2=C(C(=O)c3ccccc3C2=O)[C@H](NCc2ccccc2)[C@H]1O | inactive
10 | O=C(NC1CCNCC1)c1[nH]ncc1NC(=O)c1c(Cl)cccc1Cl | inactive
11 | C=CC(=O)Nc1cc2c(Nc3ccc(F)c(Cl)c3)ncnc2cc1OCCCN1CCOCC1 | inactive
12 | CN1CCN(c2ccc3nc(-c4c(N)c5c(F)cccc5[nH]c4=O)[nH]c3c2)CC1 | inactive

Test: qHTS Assay for Identifying Gametocytocidal Compounds (AID 743244); note: potency is the fitted concentration of half-maximal effect;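 for max response: % is set by controls: 0 for no effect and ±100 for the full control effect; actives lower the fluorescent signal which means gametocytes are killed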
Conditions: P. falciparum 3D7 stage III-V gametocytes, alamarBlue, 72 h; max response: hits give low values
Method in brief: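 P. falciparum 3D7 stage III–V gametocytes (20,000 cells/well) were exposed to compounds for 72 h at 37 °C, 5% CO2. AlamarBlue was then added for 24 h; decreased resorufin fluorescence (Ex 525/Em 598 nm) indicated loss of viability.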

Row | SMILES | max response | Potency
13 | COc1ccc2c(c1)CC[C@@H](CN(C)CC(=O)O)[C@H]2c1ccccc1 | 4.46% | 
14 | CC(C)CC(=O)Nc1n[nH]c2c1CN(C(=O)C1CCN(C)CC1)C2(C)C |  | 18.7 µM (active)
15 | Nc1cc(C(F)(F)F)c(-c2cc(N3CCOCC3)nc(N3CCOCC3)n2)cn1 | -15.2% | 
16 | C=CC(=O)Nc1cc2c(Nc3ccc(F)c(Cl)c3)ncnc2cc1C#CC(C)(C)N1CCN(C)CC1 |  | 18.7 µM (active)
17 | CC(C)(C)OC(=O)Nc1ccc(-c2cc(C(=O)NCCCCCCC(=O)NO)no2)cc1 |  | 9.35 µM (active)
18 | CC(=O)SC[C@@H](C)C(=O)N1CCC[C@H]1C(=O)N[C@@H](Cc1ccccc1)C(=O)O | 7.13% | 
19 | Clc1ccc2ncc(-c3cccc(NC4CNC4)n3)n2c1 | -0.805% | 
20 | CCCCc1nc2cc(C=CC(=O)NO)ccc2n1CCN(CC)CC |  | 3.72 µM (active)
21 | O=C(NCCS(=O)(=O)c1ccc(C(F)(F)F)cn1)c1ccc(Cl)cc1 | 12.1% | 
22 | Cc1cc(Nc2cc(N3CCN(C)CC3)nc(C=Cc3ccccc3)n2)n[nH]1 |  | 8.33 µM (active)
23 | Cc1cn2c(-c3cn[nH]c3)cnc2c(Nc2ccc(C(=O)N3CCNCC3)cc2F)n1 |  | 23.5 µM (active)
24 | C=CCn1c(=O)c2cnc(Nc3ccc(N4CCN(C)CC4)cc3)nc2n1-c1cccc(C(C)(C)O)n1 |  | 3.32 µM (active)
25 | Nc1nc(-c2nn(Cc3ccccc3F)c3ncccc23)nc(N)c1N1CCOCC1 | -6.3% | 
26 | CC(NCc1ccc2c(c1)nc(NC(=O)c1ccc(-c3cn[nH]c3)s1)n2CC(C)(C)O)C(C)(C)C (stereo not drawn) |  | 9.35 µM (active)
27 | O=C(C=Cc1c(C(=O)O)[nH]c2cc(Cl)cc(Cl)c12)Nc1ccccc1 | 20.3% | 
28 | CC(=O)OCCN1C(=O)c2c(C)nc3ccc(S(=O)(=O)N4CCOCC4)cc3c2C1=O | 15.6% | 
29 | O=C(C=Cc1cccnc1)NCCCCC1CCN(C(=O)c2ccccc2)CC1 | 33.6% | 
30 | CC[C@@H]1C(=O)N(C)c2cnc(Nc3ccc(C(=O)NC4CCC(N5CCN(CC6CC6)CC5)CC4)cc3OC)nc2N1C(C)C (stereo partly drawn) |  | 7.43 µM (active)
31 | O=C(O)c1ccc2c(c1)nc(Nc1cccc(Cl)c1)c1ccncc12 | 35.3% | 
32 | CC1(C)OC2=C(C(=O)c3ccccc3C2=O)[C@H](NCc2ccccc2)[C@H]1O |  | 0.743 µM (active)
33 | COc1ccc(CC2SC(=O)NC2=O)cc1C(=O)NCc1ccc(C(F)(F)F)cc1 (stereo not drawn) | 16.4% | 
34 | c1ccc2c(CCNc3ccc(Nc4ccncc4)cc3)c[nH]c2c1 |  | 9.35 µM (active)
35 | O=C(NC1CCNCC1)c1[nH]ncc1NC(=O)c1c(Cl)cccc1Cl |  | 1.32 µM (active) and 2.64 µM (active)
36 | CC(C)(O)CCc1ccc(OCc2cc(-c3cccc(OC(F)F)c3)c3ncccc3c2)cc1 | 9.3% | 
37 | COc1cc(C(C)C)c2c(c1)S(=O)(=O)N(COc1cc(=O)n3cccc(OCCN4CCCCC4)c3n1)C2=O | -3.11% | 
38 | Cc1cnc(-c2cnc(NCCNc3ccc(C#N)cn3)nc2-c2ccc(Cl)cc2Cl)[nH]1 | 11.2% | 
